Data published in PubChem BioAssay AID598 (SRMLSC, 2007).
Among all 85,000 compounds or so, about 5,100 (6%) were called active. Shown is part of a subset that was picked to be rich in actives. Unmarked numbers belong to inactive results.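 How the source made its calls: active means viability at or below 40%; inactive means viability above 40%.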

Test: H69AR cell viability reduction – human, 86K library, primary screen (AID 598);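 further: multidrug resistant small cell line overexpressing MRP-1 efflux transporter; 100% = mean luminescence of untreated control wells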
Conditions: H69AR lung tumor viability, ATP luminescence, 72 h; at 10 µM; hits give low values
`CCOc1cc(C(=S)N2CCOCC2)ccc1O` showed a viability of 85.1%.
`Cc1cc(=O)[nH]c(SCc2cccc(F)c2)n1` showed a viability of 106%.
`N#CC1=C(SCc2ccc(C#N)cc2)N=C(N)C(c2nc(-c3ccccc3)cs2)C12CCCCC2` (stereo not given) gave a viability of 56.8%.
`CCN1C(=O)/C(=C2/Sc3ccc(OC)cc3N2C)SC1=Nc1ccc(C)cc1` showed a viability of 66.1%.
In the case of `Cc1ccc(CNC(=O)COc2ccc(S(=O)(=O)NC(C)C)cc2)cc1`, the viability is reported as 98.1%.
With `CCOc1cc(-c2cc(-c3ccc(OC)cc3)nc(N)c2C#N)ccc1O` the viability was 51%.
`O=C(c1ccc(Cl)c(Cl)c1)N1CCCC1` gave a viability of 95.3%.
In the case of `COc1ccc(C2SCCN2S(=O)(=O)c2ccccc2)cc1OC` (stereo not given), the viability is reported as 81.4%.
With `COc1ccc(C2CC(c3ccccc3)Nc3ncnn32)cc1` (stereo not given) the viability was 90.5%.
Compound `CCOc1ccccc1NC(=O)c1cccnc1` has a viability of 87.4%.
For `CC(C)n1c(-c2cccs2)nc2ccccc21`, the viability was 89.8%.
Compound `N#C/C(=C\c1ccccc1)c1n[nH]c(Cn2cncn2)n1` has a viability of 96.8%.
In the case of `CCCc1nc(NCc2ccc3c(c2)OCO3)c2nnn(Cc3ccccc3Cl)c2n1`, the viability is reported as 24.6% (active).
Compound `Cc1noc(C)c1S(=O)(=O)N(CC(=O)Nc1ccc2c(c1)OCCO2)c1ccc(C(C)C)cc1` has a viability of 56.8%.
Compound `COc1ccc(-c2c3c(=O)n(C)c(=O)n(C)c3cn2-c2cccc(OC)c2)cc1` has a viability of 71.5%.
For `COc1ccc(N2CCN(C(c3cc4ccc(C)cc4[nH]c3=O)c3nnnn3C3CCCC3)CC2)cc1` (stereo not given), the viability was 86.9%.
In the case of `O=C(NCCc1ccccc1)c1ccc(OCCOc2ccccc2)cc1`, the viability is reported as 87.8%.
Work on `CCN(CC)CCn1c(=S)[nH]c2ncccc2c1=O` yielded a viability of 101%.
`COc1ccc2oc(=O)c(C(=O)N3CCN(c4ccccc4F)CC3)cc2c1` showed a viability of 108%.
Work on `Cc1cc(N2CCN(S(=O)(=O)c3ccc(C)c(C)c3)CC2)c2ccccc2n1` yielded a viability of 66.8%.
In the case of `COc1ccc(-c2cc(C(F)(F)F)nc(NCc3cccnc3)n2)cc1`, the viability is reported as 92.9%.
Compound `CCn1c(C)nc2cc(C(=O)NNS(=O)(=O)c3ccc(C)cc3C)ccc21` has a viability of 95.5%.
Work on `CCN1CC=C2C(C#N)=C(N)C(C#N)(C#N)[C@H](c3ccoc3)[C@H]2C1` yielded a viability of 84.8%.
In the case of `CC(C)c1cc(C(=O)O)n[nH]1`, the viability is reported as 102%.
Compound `CCCSc1nc2c(c(=O)[nH]c(=O)n2C)n1CCc1ccccc1` has a viability of 74%.
In the case of `O=C(C(c1ccccc1)c1ccccc1)N1CCN(CC(O)COc2ccccc2)CC1` (stereo not given), the viability is reported as 27.1% (active).
With `CS(=O)(=O)N(CC(O)Cn1c2ccccc2c2ccccc21)c1cccc2ccccc12` (stereo not given) the viability was 1.71% (active).
For `O=C1CCCC2=C1C(c1cccs1)n1nc(SCc3ccccc3)nc1N2` (stereo not given), the viability was 28.9% (active).
Compound `COC(=O)Nc1ncc(CN2CCCCC2)s1` has a viability of 92.5%.
Work on `Cc1ccc(C)c(N(CC(=O)NCc2ccco2)C(=O)CCC(=O)Nc2ccccn2)c1` yielded a viability of 98.1%.
`Cc1nc(NC(=O)CN(C)S(=O)(=O)c2ccc(Cl)cc2)sc1C` gave a viability of 61.4%.
In the case of `O=C1Nc2c(Br)cc(Br)cc2C1(O)N1CCOCC1` (stereo not given), the viability is reported as 31.2% (active).
`CNC(=O)c1nnc(Cc2ccc(Cl)cc2)o1` gave a viability of 97.8%.
In the case of `O=C(Nc1ccc(Br)cc1)c1cccc(NC(=O)C2C3CC4OC(=O)C2C4C3)c1` (stereo not given), the viability is reported as 79.9%.
`Cc1cccc(N(C(=O)c2ccc(CN3CCOCC3)o2)C(C(=O)NC2CCCCC2)c2ccc(F)cc2)c1` (stereo not given) gave a viability of 103%.
With `COCCNc1nc(-n2nc(C)cc2C)nc2sc3c(c12)CCCC3` the viability was 6.95% (active).
For `CCOc1ccccc1NC(=O)Nc1cc(OC)ccc1OC`, the viability was 93.8%.
`NC1=NC(=O)C2(COC(c3ccccc3Cl)OC2)S1` (stereo not given) gave a viability of 92.6%.
In the case of `Cc1nnc(SC(C)C(=O)Nc2ccc(S(=O)(=O)NC3CCCCC3)cc2)s1` (stereo not given), the viability is reported as 90.2%.
Compound `OC(COc1cccc(OCC(O)CN2CCCC2)c1)CN1CCCC1` (stereo not given) has a viability of 99.3%.
For `CCOc1ccc(-n2c(N)c(C(=O)NCC3CCCO3)sc2=S)cc1` (stereo not given), the viability was 94.8%.
`COC(=O)c1cc(Cl)c(NC(=O)c2ccco2)cc1OC` showed a viability of 94%.
With `N/C(=N\OC(=O)Nc1ccc(Cl)c(Cl)c1)c1ncc(C(F)(F)F)cc1Cl` the viability was 19.4% (active).
`CCOc1ccc(C(=O)NC2CCN(C(=O)Nc3ccccc3OC)CC2)cc1` gave a viability of 79%.
`CCOc1cc(N2CCOCC2)c(OCC)cc1NC(=O)COC(=O)[C@H](Cc1c[nH]c2ccccc12)NC(C)=O` gave a viability of 71.8%.
Work on `Cc1cc(N/C=C\C(=O)c2ccc(Cl)c(Cl)c2)no1` yielded a viability of 84.8%.
`O=c1oc2cc(O)ccc2cc1-c1ccc(F)cc1` showed a viability of 88.7%.
In the case of `Cc1cc(C)n(-c2nc(SCC(=O)N3CCCC3)c3c4c(sc3n2)CCCC4)n1`, the viability is reported as 57.6%.
Compound `CC(C)c1ccc(-c2noc(C3CCCN(S(C)(=O)=O)C3)n2)cc1` (stereo not given) has a viability of 106%.
`CC1CCc2c(nc3ncnn3c2Nc2ccc(OC(F)(F)F)cc2)C1` (stereo not given) gave a viability of 69.4%.
Work on `Cc1c(CCO)c(=O)n(-c2ccccc2)n1S(=O)(=O)c1ccc(F)cc1` yielded a viability of 75.6%.
`COCCn1c(SCc2nnc(-c3ccc(OC)c(OC)c3)o2)nc2sc3c(c2c1=O)CCC3` gave a viability of 51.5%.
For `Cc1ccc(SC(=O)COc2ccc(C)c(C)c2)cc1`, the viability was 16.4% (active).
Work on `CCOC(=O)c1sc(NC(=O)CCN2CCOCC2)c(C(=O)OCC)c1C` yielded a viability of 45.7%.
In the case of `O=C(COC(=O)c1ccc(Oc2ccccc2)cc1)Nc1nnc(-c2ccccc2)o1`, the viability is reported as 58.7%.
With `CCOC(=O)N1CCN(C(=O)c2ccc3c(c2)N(Cc2ccc(C)cc2)CCS3)CC1` the viability was 30.8% (active).
Work on `O=C(Cc1c(O)c2ccccc2[nH]c1=O)NCc1ccccc1` yielded a viability of 101%.
For `O=C(CCc1ccccc1)NCc1cccnc1`, the viability was 97.5%.
`CN(C)c1ccnc2sc3c(=O)n(-c4ccc(Cl)cc4)cnc3c12` showed a viability of 80.8%.
In the case of `O=C(N/N=C\c1cccc(Br)c1)c1ccccc1-n1cccc1`, the viability is reported as 93.7%.
For `Cn1c(-c2ccco2)nc2cc3ccccc3cc21`, the viability was 37.4% (active).
Compound `O=C(Cn1cnc2c(cnn2-c2ccc(F)cc2)c1=O)NCCc1ccccc1` has a viability of 99.4%.
Compound `C=CCc1ccc(OCCOc2cccc(/C=N/n3cnnc3)c2)c(OC)c1` has a viability of 80.3%.
In the case of `CC(=O)C1=C(C)NC(=O)NC1c1cc(Br)ccc1OCC#N` (stereo not given), the viability is reported as 97.1%.
With `O=C(CCS(=O)(=O)c1ccccc1)Nc1nc2c(s1)CCCC2` the viability was 17.5% (active).
For `CCOC(=O)N1CCN(C(c2cccnc2)c2ccc3cccnc3c2O)CC1` (stereo not given), the viability was 35.2% (active).
With `COC(=O)c1ccc(CSc2nnc(NC(C)C)s2)cc1` the viability was 98.2%.
With `Cc1ccc(CN2CCN(/N=C/c3ccco3)CC2)c(C)c1` the viability was 106%.
`Cc1noc(NS(=O)(=O)c2ccc(N/C=C/C(=O)c3ccccc3)cc2)c1C` showed a viability of 76.1%.
With `CCOC(=O)c1cccc(NC(=O)CN(c2ccc(C)cc2)S(=O)(=O)c2c(C)noc2C)c1` the viability was 24% (active).
Compound `O=C(Nc1nnc(SCc2ccccc2)s1)c1ccco1` has a viability of 96%.
`Cc1nc2ccccc2c(=O)n1CCCn1ccnc1` showed a viability of 99%.
`CCC(C)NC(=O)CCCc1ccccc1` (stereo not given) gave a viability of 86.3%.
In the case of `CCN(CC)S(=O)(=O)c1cccc(C(=O)NCC(=O)OCC(=O)NCc2ccccc2)c1`, the viability is reported as 87.6%.
In the case of `O=C(NCC(=O)N(Cc1cccs1)C(C(=O)NC1CCCCC1)c1ccco1)c1cccs1` (stereo not given), the viability is reported as 82.2%.
Work on `Cn1c(=N)n(CC(O)c2ccccc2)c2ccccc21` (stereo not given) yielded a viability of 80.7%.
With `Cc1cc(C)c2c(n1)nn1c(N3CCN(c4cccc(Cl)c4)CC3)cc(C)nc21` the viability was 17.6% (active).
`c1coc(-c2nc3nc4ccccc4n3nc2-c2ccco2)c1` gave a viability of 82.6%.
For `C#CCN1C(=O)C(O)(CC(=O)c2cc(OC)ccc2OC)c2ccccc21` (stereo not given), the viability was 17.6% (active).
With `O=C(COC(=O)c1ccc(S(=O)(=O)N2CCc3ccccc3C2)cc1)NC(=O)NCc1ccco1` the viability was 18.3% (active).
In the case of `COc1ccc(CN(CC(=O)NC2CCCC2)C(=O)CCC(=O)Nc2cc(C)on2)cc1`, the viability is reported as 96.3%.
In the case of `CCOC(=O)c1ccccc1NS(=O)(=O)c1ccc(OC)cc1`, the viability is reported as 18.2% (active).
Work on `Cc1cc(C(=O)Nc2c(C)n(C)n(-c3ccccc3)c2=O)cs1` yielded a viability of 110%.
`O=C(CSc1nnnn1-c1ccccc1)NCc1ccco1` showed a viability of 80%.
`CC1(C)CC(=O)C=C(N2CCCC2)C1` gave a viability of 95.2%.
For `COc1ccc(-n2c(C)csc2=S)cc1`, the viability was 86.6%.
For `COc1ccccc1NC1=NC(c2ccc(Cl)cc2)N=C(N)N1` (stereo not given), the viability was 19.5% (active).
Work on `CCOC(=O)C1CCN(C(=O)Nc2ccc(Cl)cc2)CC1` yielded a viability of 101%.
With `CCCc1nc2ccccc2c(C(=O)OCc2nnc(-c3cc(OC)c(OC)c(OC)c3)o2)c1CC` the viability was 50.2%.
Compound `Cn1ccs/c1=N\S(=O)(=O)c1ccc(C(C)(C)C)cc1` has a viability of 89.4%.
With `Cn1nc(-c2ccccc2)c(-c2nc(-c3ccc(Cl)cc3)no2)c1Cl` the viability was 34.3% (active).
In the case of `CC(C)N1C(=S)SC(C)(C)C1n1oc(=O)n(-c2ccc(Cl)c(Cl)c2)c1=O` (stereo not given), the viability is reported as 97.1%.
Compound `Cc1cc2nc(C)n(CCCNC(=O)Nc3ccccc3)c2cc1C` has a viability of 91.7%.
In the case of `CCn1c(SCC(=O)Nc2ccc(S(=O)(=O)Nc3onc(C)c3C)cc2)nnc1-c1ccccc1`, the viability is reported as 98.3%.
With `Cc1ccccc1-n1c(C)cc(/C=C2\NC(=O)NC2=O)c1C` the viability was 85.6%.
